Experimental data published in PubChem BioAssay.
Several values for one entry are separate records, joined by “and”; a condition that tells them apart may be missing. Identical values can stand only once. Some compounds were tested as several samples or in several runs, with calls that do not always agree. Activity calls are given as the source filed them.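 The calls were made as follows, unless noted: active = inhibition at or above 50% relative to wild type and mutant plate controls; inactive = inhibition below 50%.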

Assays:
[1] = inhibitors of mutant huntingtin aggregation, primary screen, imaging, exon1htt(103Q)mCFP cells, high-content imaging (AID 483;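 active = visual image review flags a hit and inhibition of aggregation exceeds 20%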;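 also: compound exposure lasted 3 days before fixation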;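 as to nuclei count: percent of the per-plate median nuclei count of sample wells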); details: exon1htt(103Q)mCFP cell line, aggregate imaging, at 2 µM; inhibition of aggregation: stronger effect = higher value; nuclei count: measured here: cell count, toxicity
[2] = inhibitors of E-selectin induction by TNFa, primary screen, imaging, HUVEC, immunofluorescence, MLSMR starter and 10KST1 sets (AID 487;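 active = visually confirmed hit in the image check and inhibition above 20%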;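 as to inhibition: signal is fraction of cell area covered by stained E-selectin grains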;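 as to nuclei count: 100% = median nuclei count of all wells on the same plate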); details: HUVEC TNFalpha-induced E-selectin immunofluorescence imaging, at 2 µM; inhibition: stronger effect = higher value; nuclei count: measured here: cell number, toxicity
[3] = DUSP6 inhibitors restoring Erk phosphorylation by chemical complementation, primary imaging in DUSP6-transfected HeLa (AID 609;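 active = compounds giving at least 50% inhibition in the cell-based MKP-3 phosphatase rescue imaging test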;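 as to inhibition: phospho-Erk level distribution per well compared with pooled transfected vehicle control wells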); details: HeLa MKP-3 transfected, phospho-Erk imaging KS statistic, at 10 µM, cells stimulated with TPA for 15 min
[4] = target: Dual specificity protein phosphatase 6 (Homo sapiens) (UniProt Q16828); assay: as above; details: HeLa MKP-3 transfected, phospho-Erk imaging KS statistic; at 10 µM; stronger effect = higher value; cells stimulated with TPA for 15 min
[5] = target: Voltage-gated potassium channel subunit beta-2 (Rattus norvegicus) (UniProt P62483); assay: KvBeta enzyme negative modulators, primary screen, biochemical, NADPH fluorescence (AID 622;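 active = fluorescence slope higher than the sample average by over 3 SD, cut at about -0.22 in these data, passing the limit was not always enough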;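 also: slope of raw intensity against log time taken from 70 to 1610 s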); details: recombinant KvBeta, 4-cyanobenzaldehyde reduction, at 10 µM, stronger effect = higher value
[6] = target: Voltage-gated potassium channel subunit beta-2 (Rattus norvegicus) (UniProt P62483); assay: KvBeta positive modulators, primary screen, biochemical, NADPH fluorescence (AID 623;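 active = NADPH fluorescence slope more negative than the mean of all samples by about 3 SD, 99.7% confidence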;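 also: fluorescence intensity change per second fitted from 20 to 320 s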); details: Recombinant KvBeta, NADPH fluorescence decrease slope, 10 min; at 10 µM; stronger effect = lower value
[7] = target: Alpha-2C adrenergic receptor (Homo sapiens) (UniProt P18825); assay: modulators of alpha2C/GIRK thallium flux, primary screen, cell-based, HEK293 alpha2C/GIRK1/2 (AID 624;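 active = fluorescence slope after compound addition differing from the mean of all screened samples at 99.7% confidence, in either direction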;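 also: slope of fluorescence ratio to pre-addition baseline per second over 15 to 24 s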); details: thallium flux BTC fluorescence, at 10 µM, actives lie on both sides
[8] = inhibitors of larval lipid processing in zebrafish, primary screen, whole organism, PED6 fluorescence, gall bladder and intestine (AID 686;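 active = a full or partial loss of lipid-probe fluorescence in the fish gall bladder, intestine or both, judged by eye; inactive = no fluorescence loss, or compound toxic to the fish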;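 also: larvae 5 to 7 days old with five fish per well; signal comes from phospholipase A2 cleavage of quenched PED6 carried via bile; overnight exposure to compound and PED6 before scoring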); details: Zebrafish larvae PED6 lipid processing, fluorescence scoring; screened at 20 µM (by protocol)
[9] = inhibitors of Chlamydomonas gravitaxis, primary screen, whole organism, Chlamydomonas reinhardtii, WT vs cilia-less mutant, absorbance, 96-well (AID 463189); details: OD600 absorbance, 2 days, at 10 µM, stronger effect = higher value;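 also: 0% = wild type cc124 cells in DMSO and 100% = ciliumless bld1 mutant cells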
[10] = inhibitors of Sendai virus-induced IRF3 signaling, primary screen, TLR/RLR signaling modifier project, cell-based, Sendai virus stimulus, luciferase, 10K MLSCN set (AID 602276;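 active = inhibition at or above 50% at 10 µM; inactive = inhibition below 50%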;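 also: firefly luciferase from ISG56 promoter only with Renilla not read in this screen; 0% = Sendai virus plus DMSO and 100% = medium plus DMSO without virus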); details: HEK293 RL24 IRF3 luciferase reporter, at 10 µM, stronger effect = higher value
[11] = inhibitors of poly I:C-induced TLR3 signaling, primary screen, cell-based, poly I:C stimulus, luciferase, 10K MLSCN set (AID 602277;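 active = inhibition of the reporter signal at or above 50%; inactive = inhibition below 50%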); details: HEK293-TLR3 RL24 IRF3 luciferase reporter, at 10 µM, stronger effect = higher value
[12] = target: Muscarinic acetylcholine receptor M4 (Homo sapiens) (UniProt P08173); assay: compounds altering M4/GIRK thallium flux, either direction, primary screen, M4 allosteric agonist project, cell-based, HEK293 M4/GIRK, BTC-AM (AID 625;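 active = fluorescence slope after compound addition differing from the mean of all tested samples at 99.7% confidence, mostly higher but some lower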;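 also: thallium influx through GIRK channels coupled to M4 in HEK293 cells with BTC-AM dye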); details: at 10 µM, actives lie on both sides
[13] = measured here: cell density z-score
[14] = measured here: nuclear c-Myc green intensity z-score
[15] = measured here: nuclear pErk red intensity z-score, stronger effect = higher value

Sequence of Voltage-gated potassium channel subunit beta-2 (Rattus norvegicus) (P62483 whole entry, looked up): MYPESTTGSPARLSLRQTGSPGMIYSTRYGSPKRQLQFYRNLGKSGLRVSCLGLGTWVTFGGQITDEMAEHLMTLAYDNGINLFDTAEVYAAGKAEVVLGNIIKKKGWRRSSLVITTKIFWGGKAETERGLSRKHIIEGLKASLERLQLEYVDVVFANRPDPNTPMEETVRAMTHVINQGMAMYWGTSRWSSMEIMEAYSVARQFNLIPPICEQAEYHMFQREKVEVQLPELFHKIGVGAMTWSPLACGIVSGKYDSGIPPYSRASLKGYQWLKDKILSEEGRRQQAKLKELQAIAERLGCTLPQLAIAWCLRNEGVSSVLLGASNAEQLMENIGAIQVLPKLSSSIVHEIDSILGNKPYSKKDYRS
Sequence of Dual specificity protein phosphatase 6 (Homo sapiens) (Q16828 whole entry, looked up): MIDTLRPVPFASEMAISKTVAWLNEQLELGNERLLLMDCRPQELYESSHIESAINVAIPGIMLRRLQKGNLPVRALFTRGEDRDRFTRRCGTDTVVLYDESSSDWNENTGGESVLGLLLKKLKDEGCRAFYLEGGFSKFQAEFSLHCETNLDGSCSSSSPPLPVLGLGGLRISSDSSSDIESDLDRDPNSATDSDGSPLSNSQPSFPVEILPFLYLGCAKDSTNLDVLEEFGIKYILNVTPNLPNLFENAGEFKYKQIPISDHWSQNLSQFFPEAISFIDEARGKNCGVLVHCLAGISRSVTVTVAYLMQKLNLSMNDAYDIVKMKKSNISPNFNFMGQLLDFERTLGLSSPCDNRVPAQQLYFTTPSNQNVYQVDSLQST
Sequence of Alpha-2C adrenergic receptor (Homo sapiens) (P18825 whole entry, looked up): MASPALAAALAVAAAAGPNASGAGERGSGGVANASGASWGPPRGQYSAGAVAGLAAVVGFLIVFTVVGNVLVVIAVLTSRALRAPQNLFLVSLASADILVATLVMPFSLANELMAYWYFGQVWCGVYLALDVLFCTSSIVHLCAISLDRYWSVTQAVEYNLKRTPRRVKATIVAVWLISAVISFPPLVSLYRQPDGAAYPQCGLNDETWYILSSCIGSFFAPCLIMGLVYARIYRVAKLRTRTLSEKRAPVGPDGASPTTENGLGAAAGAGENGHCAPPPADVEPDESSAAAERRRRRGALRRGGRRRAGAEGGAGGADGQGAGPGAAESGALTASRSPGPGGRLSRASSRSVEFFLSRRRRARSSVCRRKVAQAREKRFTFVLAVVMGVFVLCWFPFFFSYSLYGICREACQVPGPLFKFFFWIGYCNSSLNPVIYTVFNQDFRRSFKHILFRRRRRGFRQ
Sequence of Muscarinic acetylcholine receptor M4 (Homo sapiens) (P08173 whole entry, looked up): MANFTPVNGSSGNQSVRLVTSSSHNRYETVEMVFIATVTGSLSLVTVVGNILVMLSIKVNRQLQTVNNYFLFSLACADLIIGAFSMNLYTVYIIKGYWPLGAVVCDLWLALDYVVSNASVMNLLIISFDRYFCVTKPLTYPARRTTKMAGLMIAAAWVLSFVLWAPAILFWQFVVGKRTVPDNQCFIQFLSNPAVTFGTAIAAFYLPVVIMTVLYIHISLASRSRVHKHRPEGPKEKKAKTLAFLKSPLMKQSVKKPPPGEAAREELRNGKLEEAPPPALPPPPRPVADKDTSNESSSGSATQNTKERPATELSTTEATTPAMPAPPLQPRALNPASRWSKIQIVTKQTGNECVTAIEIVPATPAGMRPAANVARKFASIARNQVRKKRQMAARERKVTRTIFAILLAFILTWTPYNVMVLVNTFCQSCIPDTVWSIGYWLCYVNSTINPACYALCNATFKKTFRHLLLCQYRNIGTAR

SMILES | inhibition of aggregation [1] | nuclei count [1] [%] | inhibition [2] | nuclei count [2] [%] | z-score [3, 13] | z-score [3, 14] | z-score [3, 15] | inhibition [4] | fluorescence slope [5] | NADPH fluorescence slope [6] | slope [7] | outcome [8] | inhibition [9] | inhibition [10] | inhibition [11] | fluorescence slope [12]
CCn1cc(C(=O)O)c(=O)c2cnc(N3CCNCC3)nc21 | 1.6% (inactive) | 108 | -26.1% (inactive) | 127 | 0.597 | 0.614 | 0.576 | 14.6% (inactive) | -0.512 (inactive) | -1.1e-05 (inactive) | 0.00483 (inactive) | inactive | -9.24% (inactive) | 4.06% (inactive) | 33.1% (inactive) | 
CC(C)NCC(O)COc1ccc(CC(N)=O)cc1 (stereo not given) | -3.8% (inactive) | 97.3 | -96.5% (inactive) | 135 | -1.26 | -0.177 | -0.441 | -2.46% (inactive) | -0.47 (inactive) | 1.8e-05 (inactive) | 0.00481 (inactive) | inactive | -6.18% (inactive) and -8.19% (inactive) | -12.5% (inactive) | -8.56% (inactive) | 
CC1(C)S[C@@H]2[C@H](NC(=O)Cc3ccccc3)C(=O)N2[C@H]1C(=O)O | 9.3% (inactive) | 68.8 | -6% (inactive) | 104 | 1.44 | -1.24 | -1.04 | 5.79% (inactive) | -0.496 (inactive) | -5.4e-05 (inactive) | 0.00416 (inactive) | inactive | 4.14% (inactive) | 20.3% (inactive) | 37.6% (inactive) | 
Cc1cccc(N2CN=c3s/c(=C\c4ccncc4)c(=O)n3C2)c1 | 13.2% (inactive) | 99.6 | -56.6% (inactive) | 121 | -0.505 | -1.69 | 1.18 | -10.5% (inactive) | -0.334 (inactive) | 5.8e-06 (inactive) | 0.00412 (inactive) | inactive | 22.1% (inactive) | 10.3% (inactive) | -3.47% (inactive) | 
CCCc1cc(=O)[nH]c(=S)[nH]1 | 6.2% (inactive) | 105 | -113% (inactive) | 126 | 0.461 | -0.47 | -0.798 | 15.3% (inactive) | -0.468 (inactive) | -6.3e-05 (inactive) | 0.00437 (inactive) | inactive | -10.4% (inactive) | 10.3% (inactive) | 30.1% (inactive) | 
Cc1cccc(CN2CCN(C(c3ccccc3)c3ccc(Cl)cc3)CC2)c1 (stereo not given) | -13.4% (inactive) | 103 | -28.5% (inactive) | 122 | -0.832 | -0.304 | -0.398 | 1.48% (inactive) | -0.508 (inactive) | -3.3e-06 (inactive) | 0.00615 (inactive) | inactive | -15.7% (inactive) | 6.06% (inactive) | 30.8% (inactive) | 
CCc1nc(N)nc(N)c1-c1ccc(Cl)cc1 | -35.2% (inactive) | 76.3 | -93.1% (inactive) | 108 | -1.21 | 2.44 | -0.22 | 12.4% (inactive) | -0.503 (inactive) | 1.5e-05 (inactive) | 0.00459 (inactive) | inactive | 37.1% (inactive) | 18.7% (inactive) | -1.71% (inactive) | 
CN(C)C(=O)Oc1ccc[n+](C)c1 | -10% (inactive) | 104 | -27% (inactive) | 132 | -0.869 | 0.159 | 0.378 | 13.3% (inactive) | -0.448 (inactive) | -5.3e-05 (inactive) | 0.005 (inactive) | inactive | -1.87% (inactive) and 14.9% (inactive) | 6.65% (inactive) | 26.9% (inactive) | 
COc1ccc(CN(CCN(C)C)c2ccccn2)cc1 | -1.2% (inactive) | 105 | -37.9% (inactive) | 113 | -0.442 | -0.558 | 1.54 | 3.45% (inactive) | -0.507 (inactive) | 9.4e-06 (inactive) | 0.00533 (inactive) | inactive | 3.64% (inactive) and 20.5% (inactive) | 16.8% (inactive) | 30.1% (inactive) | 
COc1cc(C2C(C#N)=C(N)Oc3cc(N)ccc32)cc(OC)c1OC (stereo not given) | -94.1% (inactive) | 1.6 | -83.7% (inactive) | 80.5 | 0.957 | -0.28 | -0.643 | 2.92% (inactive) | -0.434 (inactive) | 1e-06 (inactive) | 0.00523 (inactive) | inactive | 4.51% (inactive) | 46.4% (inactive) | 88.5% (active) | 
OC(CCN1CCCCC1)(c1ccccc1)C1CCCCC1 (stereo not given) | 11.9% (inactive) | 107 | -31.1% (inactive) | 119 | 0.0708 | 1.69 | -1.17 | 21.2% (inactive) | -0.528 (inactive) | -8.4e-05 (inactive) | 0.00465 (inactive) | inactive | 1.25% (inactive) and 22.1% (inactive) | 0.614% (inactive) | -5.26% (inactive) | 
CCOC(=O)c1cc2c(=O)n3cccc(C)c3nc2n(CCc2ccccc2)c1=N | -9% (inactive) | 86.6 | -145% (inactive) | 116 | -0.746 | 0.0077 | 0.78 | -16.8% (inactive) | -0.42 (inactive) | -2e-05 (inactive) |  | inactive | 150% (active) | 12% (inactive) | 28.5% (inactive) | 0.00314 (inactive)
CCCC1O[C@@H]2C[C@H]3[C@@H]4CCC5=CC(=O)C=C[C@]5(C)[C@H]4[C@@H](O)C[C@]3(C)[C@]2(C(=O)CO)O1 (stereo not given in full) | -17.2% (inactive) | 58 | -133% (inactive) | 138 | 0.229 | -0.532 | -0.405 | 13.3% (inactive) | -0.423 (inactive) | 1.2e-05 (inactive) | 0.00479 (inactive) | inactive | 6.85% (inactive) and -4.63% (inactive) | 0.287% (inactive) | 58.3% (active) | 
Cc1cc(C(C)(C)C)c(O)c(C)c1CC1=NCCN1 | 2.2% (inactive) | 87.4 | -50.7% (inactive) | 134 | 0.182 | 0.896 | -0.366 | -2.29% (inactive) | -0.367 (inactive) | -2.8e-05 (inactive) | 0.00482 (inactive) | inactive | 6.18% (inactive) and -2.62% (inactive) | 16.9% (inactive) | 24.3% (inactive) | 
COc1cc(C2Oc3cc(C4Oc5cc(O)cc(O)c5C(=O)C4O)ccc3OC2CO)ccc1O (stereo not given) | 15.4% (inactive) | 94.5 | -86.6% (inactive) | 118 | -0.357 | 0.711 | -0.479 | -8.38% (inactive) | -0.479 (inactive) | 1.9e-05 (inactive) | 0.00477 (inactive) | inactive | -8.52% (inactive) | -16.8% (inactive) | -16.2% (inactive) | 
CC(=O)[C@H]1CC[C@H]2[C@@H]3CCC4=CC(=O)CC[C@]4(C)[C@H]3CC[C@]12C | -5.3% (inactive) | 74.7 | -153% (inactive) | 125 | -0.82 | -0.521 | -0.268 | -0.493% (inactive) | -0.446 (inactive) | -4.8e-05 (inactive) | 0.00331 (inactive) | inactive | 2.24% (inactive) and 8.52% (inactive) | 3.73% (inactive) | 31.6% (inactive) | 
O=c1n(CCCN2CCN(c3cccc(Cl)c3)CC2)nc2ccccn12 | 32% (inactive) | 90 | -117% (inactive) | 124 | -0.214 | -1.66 | 0.38 | -5.24% (inactive) | -0.359 (inactive) | -2.9e-05 (inactive) | 0.00504 (inactive) | inactive | 7.63% (inactive) and 123% (active) | 10.6% (inactive) | 31.8% (inactive) | 
Clc1ccc(Cn2c(CN3CCCC3)nc3ccccc32)cc1 | 13.4% (inactive) | 112 | -57.5% (inactive) | 133 | 0.217 | 0.404 | 0.417 | 1.48% (inactive) | -0.551 (inactive) | -3.2e-05 (inactive) | 0.00478 (inactive) | inactive; toxic | 2.55% (inactive) and 22.9% (inactive) | 16.5% (inactive) | 28.2% (inactive) | 
C=C(CC)C(=O)c1ccc(OCC(=O)O)c(Cl)c1Cl | 19.4% (inactive) | 108 | -32.5% (inactive) | 120 | -0.0756 | -0.0149 | 0.974 | 5.42% (inactive) | -0.476 (inactive) | -8e-05 (inactive) | 0.00538 (inactive) | inactive | -3.46% (inactive) | 17.1% (inactive) | 39.1% (inactive) | 
COc1ccc2c(c1)c(CC(=O)O)c(C)n2C(=O)c1ccc(Cl)cc1 | -23.8% (inactive) | 104 | -69% (inactive) | 122 | 0.752 | -1.27 | -0.74 | 16.8% (inactive) | -0.474 (inactive) | -6.7e-05 (inactive) | 0.00463 (inactive) | inactive | 2.25% (inactive) and -4% (inactive) | 9.52% (inactive) | 22.4% (inactive) | 
